Data on 40 compounds can be found in ChEMBL document CHEMBL3433997, “St. Jude Leishmania screening dataset” (2016).

This assay deals with Hexose transporter 1 (Plasmodium falciparum) (UniProt O97467). Nature of the assay: ST_JUDE_LEISH: Cytotoxicity at 2uM final concentration against transgenic Leishmania Mexicana promastigotes LmPfHT that are glucose transport deficient and complemented with the Plasmodium falciparum hexose transporter. Activity is measured by DNA content using SYBR green in vitro. It counts as functional.
Consider `Cc1ccc2nc(C)cc(N/N=C/c3ccccc3[N+](=O)[O-])c2c1`, for which the inhibition stood at 6.78%. With `Cc1[nH]c2ccc(-c3ccc(N(C)C)cc3)cc2c(=O)c1Cl`, the inhibition turned out to be 3.7%.

Turning to `Nc1c(Cl)cc(C(O)CNCCCCCCOCCc2ccc(CO)s2)cc1Cl` (stereo not given), the inhibition turned out to be 1.49%.

`Cc1cccc2nc(-c3ccc(-c4ccc(CN5CCC(CCN6CCCCC6)CC5)cc4)cc3)[nH]c12`: the inhibition amounted to 7.95%. For `Cn1ccnc1CNC(=O)c1ccc(-c2cccc(-c3nc4cc(C(F)(F)F)ccc4[nH]3)c2)cc1`, the inhibition came out at 0.7%. With `COc1c(C=NNc2nc(=Nc3ccccc3)[nH]c(=Nc3ccccc3)[nH]2)ccc(Br)c1O`, the inhibition is 11.7%.

For `O=S(=O)(c1cc(Cl)c(Cl)cc1Cl)N1CCCCC(c2ccc(C(F)(F)F)cc2)=N1`, the inhibition is 0.43%. As to `COc1cc(NC(=O)NC(CCN2CCC3(CCc4ccccc43)CC2)c2ccc(Cl)c(Cl)c2)cc(OC)c1OC` (stereo not given), the inhibition is 0.09%. For the compound `CN=C(Nc1c(Cl)cccc1Cl)N(C)C`, the inhibition amounted to 4.13%. Regarding `Cc1c(Cc2ccc(F)cc2)c(Cl)nc2nc(N)nc(N)c12`, the inhibition came to 0.4%. To `O=C1Nc2ccccc2/C1=N/NC(=S)N1CCOCC1` belongs -0.87%; to `O=C(Cc1cccs1)NCC(c1ccccc1Cl)c1c[nH]c2ccccc12` (stereo not given), 0.74%; to `Nc1nc(Nc2cccc(Cl)c2)ncc1C(=O)NCc1ccncc1`, 7.86%. The result for `CCN1CCC(N(Cc2ccc(-c3ccc(C(F)(F)F)cc3)cc2)C(=O)Cn2c(CCc3cccc(F)c3F)cc(=O)c3ccc(OCc4ccccc4)cc32)CC1` reads 3.24%. As to `Clc1ncccc1-c1nc(NCCC(c2ccccc2)c2ccccc2)no1`, the inhibition was determined as 2.24%. For `CN1c2ccc([N+](=O)[O-])cc2C(C)(C)C12C=Cc1cc(Br)cc([N+](=O)[O-])c1O2` (stereo not given), the inhibition was -0.39%. For the compound `COc1ccc(-c2ccc(CNC(=O)c3ccc(C#N)cc3)c(F)c2)cc1CN1CCCN(C)CC1`, the inhibition was found to be 0.66%.

For `CCc1ccc(CN2CCCCC(NC(=O)c3cc(-c4ccccc4F)cs3)C2)cc1` (stereo not given), the inhibition was -0.89%.

For the compound `CC(C)(C)OC(=O)NCc1ccc(Nc2nnc(-c3cccc(OCC(=O)NCc4cc(C(F)(F)F)cc(C(F)(F)F)c4)c3)o2)cc1`, the inhibition was determined as 1.63%. Take `NCCc1cccc(-c2cnc3[nH]cc(-c4ccc(C(=O)O)cc4)c3c2)c1`: the inhibition is 0.29%. Regarding `COc1ccc(-c2ccc(NC(=O)c3cccc(C#N)c3)cc2)cc1CN(C)C`, the inhibition was determined as 0.34%. Regarding `CCN1CCN(c2cc(C)c3cc(NC(=O)c4ccc(OC)c([N+](=O)[O-])c4)ccc3n2)CC1`, the inhibition stood at 2.42%.

For `O=C(NCCN1CCCCC1)c1cccc(Nc2nccc(Nc3ccc(Oc4ccccc4)cc3)n2)c1`, the inhibition is -0.85%. As for `N#Cc1cccc(C(=O)Nc2ccc(-c3ccc(CN4CCCC4)cc3)cc2)c1`, the inhibition worked out at 6.53%. To `COc1ccccc1Nc1nc(C)cc(NCc2ccc(-n3ccnc3)cc2)n1` belongs 7.52%; to `CCCCCCN1CCCN(Cc2ccc(C(=O)Nc3ccc(F)c(F)c3)cc2)CC1`, 18.5%.

As to `COc1ccc(CNc2ccnc(-n3cnc4cc(C)c(C)cc43)n2)cc1Cl`, the inhibition worked out at 3.69%. Regarding `c1ccc2c(c1)CN(Cc1ccsc1)CC1(CCN(Cc3c[nH]c4cnccc34)CC1)O2`, the inhibition is 3.19%.

As for `CCCc1cc2c3c(N)nc(N)nc3ccc2n1C(CC)CC`, the inhibition stood at 54.9%. For the compound `CCc1ccc(CN2CCC(CNC(=O)c3cc(-c4cccc(C(F)(F)F)c4)cs3)C2)cc1` (stereo not given), the inhibition was -0.98%. On to `CN1CCCC1CNS(=O)(=O)c1ccc(C(=O)NCC2CC2)cc1` (stereo not given), for which the inhibition came out at 2.45%. Consider `Fc1ccc2[nH]c(-c3cccc(-c4ccc(CN5CCN(c6ccncc6)CC5)cc4)c3)nc2c1`, for which the inhibition turned out to be 1.36%. Regarding `O=C(Nc1cccc(-c2cccc(-c3nc4cc(F)ccc4[nH]3)c2)c1)c1csnn1`, the inhibition stood at 4.57%. As to `O=c1c2ccccc2[nH]c2nc3ccccc3c(Nc3ccccc3)c12`, the inhibition was 12.5%. To `O=C(O)c1cc(C(F)(F)F)co1` belongs -1.54%.

With `Cc1ccc(Nc2ccnc(Nc3ccc(F)c(Cl)c3)n2)cc1O`, the inhibition was 10.4%. For `CC(C)COc1ccc(Cl)cc1Cc1nc(-c2nc3ccc(CN4CCN(C)CC4)cc3[nH]2)co1`, the inhibition was 7.62%. In the case of `FC(F)(F)COc1ccc2ccccc2c1CNCCCCCCNCc1c(OCC(F)(F)F)ccc2ccccc12`, the inhibition was 0.57%. Regarding `CC(C)Oc1ccc(CCCON2C(=N)N=C(N)NC2(C)C)cc1`, the inhibition was found to be 28.2%.

As to `Cc1noc(C)c1-c1ccc2c(Nc3ccccc3C(C)(C)C)c(C(=O)NCc3cccc4ccccc34)cnc2c1`, the inhibition came to 2.01%.
